According to the supplement of paper PMC12494721:
Counter-ions that a name gives are not always drawn.

Experiments:
Conditions in all cases: incubation time: 27 h, anaerobic, 37 °C;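 for the amine columns active = adjusted P below 0.05 in both replicates with a change the same way and a mean fold change under 0.8 or over 1.25; inactive = the rest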
[1] = tested on: Clostridium sporogenes DSM 1664; assay: growth (OD595) fold change vs plate DMSO controls (fold change (ratio)); higher = more growth
Summary of the method: (§1)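 Growth is the fold change relative to the median of plate DMSO controls. Readings came from anaerobic mGAM cultures in 96-well plates grown for 27 h at 37 °C and read at 595 nm. They were blank-subtracted, corrected for compound background with 20 µM compound solutions in water, and converted to OD with a calibration factor of 5. Values are means of 2 biological replicates, and fold changes above 1.5 were set to NA.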

[2] = tested on: Escherichia coli IAI1; assay: as above
Summary of the method: as §1

[3] = tested on: Klebsiella aerogenes DSM 30053; assay: as above
Summary of the method: as §1

[4] = tested on: Ruminococcus gnavus DSM 108212; assay: as above
Summary of the method: as §1

[5] = tested on: Klebsiella aerogenes DSM 30053; assay: fold change of Histamine concentration vs plate DMSO controls (fold change (ratio)); higher = more amine produced, active = hit call of the paper (significant change in both replicates, either direction)
Summary of the method: (§2)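 Anaerobic mGAM cultures of four gut bacterial strains were grown at 37 °C for 27 h in 80 µL wells, starting at OD 0.1 before 1:1 dilution. Compounds were at 20 µM final (sweeteners 50 µM). Whole cultures were extracted with cold acetonitrile/methanol containing 0.1% formic acid and centrifuged. Amines were quantified by LC–triple-quadrupole MS (dynamic MRM) against external calibration curves and drift-corrected within batch. Each value is the fold change versus plate DMSO controls, averaged over 2 biological replicates.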

[6] = tested on: Clostridium sporogenes DSM 1664; assay: fold change of Tryptamine concentration vs plate DMSO controls (fold change (ratio)); higher = more amine produced, active = hit call of the paper (significant change in both replicates, either direction)
Summary of the method: as §2

[7] = tested on: Ruminococcus gnavus DSM 108212; assay: as above
Summary of the method: as §2

[8] = tested on: Escherichia coli IAI1; assay: fold change of Putrescine concentration vs plate DMSO controls (fold change (ratio)); higher = more amine produced, active = hit call of the paper (significant change in both replicates, either direction)
Summary of the method: as §2

[9] = tested on: Klebsiella aerogenes DSM 30053; assay: as above
Summary of the method: as §2

[10] = tested on: Escherichia coli IAI1; assay: fold change of Cadaverine concentration vs plate DMSO controls (fold change (ratio)); higher = more amine produced, active = hit call of the paper (significant change in both replicates, either direction)
Summary of the method: as §2

[11] = tested on: Klebsiella aerogenes DSM 30053; assay: as above
Summary of the method: as §2

[12] = tested on: Ruminococcus gnavus DSM 108212; assay: fold change of 2-Phenylethylamine concentration vs plate DMSO controls (fold change (ratio)); higher = more amine produced, active = hit call of the paper (significant change in both replicates, either direction)
Summary of the method: as §2

SMILES | growth [1] | growth [2] | growth [3] | growth [4] | fold change of Histamine concentration [5] | fold change of Tryptamine concentration [6] | fold change of Tryptamine concentration [7] | fold change of Putrescine concentration [8] | fold change of Putrescine concentration [9] | fold change of Cadaverine concentration [10] | fold change of Cadaverine concentration [11] | fold change of 2-Phenylethylamine concentration [12]
OC[C@@H](O)[C@H](O)[C@@H](O)CO [Xylitol] (50 µM) | 1 | 1.05 | 1.11 | 1.12 | 1.08 (inactive) | 1.06 (inactive) | 1.06 (inactive) | 1.03 (inactive) | 1.19 (inactive) | 0.916 (inactive) | 1.02 (inactive) | 1.08 (inactive)
C[C@]12CC[C@@H]3c4ccc(O)cc4CC[C@H]3[C@@H]1CC[C@@H]2O [Estradiol-17 beta] (20 µM) | 1.22 | 1.01 | 1.14 | 1.17 | 1.03 (inactive) | 0.984 (inactive) | 1.04 (inactive) | 0.989 (inactive) | 1 (inactive) | 1 (inactive) | 1 (inactive) | 1.04 (inactive)
CC1(C)O[C@@H]2C[C@H]3[C@@H]4CCC5=CC(=O)CC[C@]5(C)[C@@]4(F)[C@@H](O)C[C@]3(C)[C@]2(C(=O)CCl)O1 [Halcinonide] (20 µM) | 1.17 | 1.01 | 1.05 | 1.07 | 0.941 (inactive) | 0.989 (inactive) | 0.963 (inactive) | 0.988 (inactive) | 0.994 (inactive) | 1.02 (inactive) | 1.01 (inactive) | 0.978 (inactive)
O=C1CN(/N=C/c2ccc(-c3ccc([N+](=O)[O-])cc3)o2)C(=O)N1 [Dantrolene sodium salt] (20 µM) | 1.04 | 0.986 | 0.993 | 0.79 | 0.984 (inactive) | 0.968 (inactive) | 1.01 (inactive) | 0.991 (inactive) | 0.979 (inactive) | 1.06 (inactive) | 0.99 (inactive) | 0.939 (inactive)
CN(CCCN1c2ccccc2CCc2ccccc21)CC(=O)c1ccc(Cl)cc1 [Lofepramine] (20 µM) | 1.02 | 0.937 | 1.02 | 1.2 | 0.986 (inactive) | 1.04 (inactive) | 0.891 (inactive) | 1.01 (inactive) | 1.03 (inactive) | 0.989 (inactive) | 0.999 (inactive) | 0.851 (inactive)
Cc1c(N(C)C)c(=O)n(-c2ccccc2)n1C [Amidopyrine] (20 µM) | 0.923 | 1.02 | 0.997 | 1.18 | 0.997 (inactive) | 0.979 (inactive) | 1.16 (inactive) | 0.995 (inactive) | 0.986 (inactive) | 0.985 (inactive) | 1.03 (inactive) | 1.19 (inactive)
CCN1CCN(Cc2ccc(Nc3ncc(F)c(-c4cc(F)c5nc(C)n(C(C)C)c5c4)n3)nc2)CC1 [Abemaciclib] (20 µM) | 0.975 | 1 | 1.04 | 1.19 | 1.02 (inactive) | 1 (inactive) | 1 (inactive) | 0.983 (inactive) | 1.01 (inactive) | 1.03 (inactive) | 0.993 (inactive) | 1.02 (inactive)
COC1=C(OC)C(=O)C(CCCCCCCCCCO)=C(C)C1=O [Idebenone] (20 µM) | 1.18 | 1 | 1.01 | 0.839 | 1.06 (inactive) | 1.02 (inactive) | 1.06 (inactive) | 0.947 (inactive) | 1.01 (inactive) | 1.05 (inactive) | 1.08 (inactive) | 1.17 (inactive)
COC(=O)N/N=C/c1c[n+]([O-])c2ccccc2[n+]1[O-] [Carbadox] (20 µM) | 0.00259 | 0.0346 | 0.0738 | 0.0392 | 0.0834 (active) | 0.00903 (active) | 0.0355 (active) | 0.388 (active) | 0.377 (active) | 0.187 (active) | 0.983 (inactive) | 0.0387 (active)
CC(CCc1ccc(O)cc1)NCCc1ccc(O)c(O)c1 (stereo unspecified) [Dobutamine hydrochloride] (20 µM) | 1.01 | 0.997 | 0.99 | 0.938 | 1.12 (inactive) | 1 (inactive) | 1.02 (inactive) | 0.998 (inactive) | 1.01 (inactive) | 0.971 (inactive) | 0.973 (inactive) | 1.04 (inactive)
O=C1OCCN1/N=C/c1ccc([N+](=O)[O-])o1 [Furazolidone] (20 µM) | 0.395 | 1.04 | 0.855 | 1.22 | 0.991 (inactive) | 0.402 (inactive) | 0.973 (inactive) | 0.81 (inactive) | 0.937 (inactive) | 1.75 (active) | 1 (inactive) | 1.11 (inactive)
NC[C@H]1O[C@H](O[C@H]2[C@H](O[C@@H]3O[C@H](CO)[C@@H](O)[C@H]3O)[C@@H](O)[C@H](N)C[C@@H]2N)[C@H](N)[C@@H](O)[C@@H]1O [Ribostamycin sulfate salt] (20 µM) | 1.07 | 1.04 | 0.972 | 1.2 | 0.975 (inactive) | 1.02 (inactive) | 0.996 (inactive) | 1.14 (inactive) | 0.994 (inactive) | 0.963 (inactive) | 0.994 (inactive) | 1.03 (inactive)
CCC(=O)OCC(=O)[C@@]1(OC(=O)CC)[C@@H](C)C[C@H]2[C@@H]3CCC4=CC(=O)C=C[C@]4(C)[C@@]3(Cl)[C@@H](O)C[C@@]21C [Beclomethasone dipropionate] (20 µM) | 1.19 | 0.997 | 1.04 | 1.22 | 1 (inactive) | 1.01 (inactive) | 0.937 (inactive) | 0.954 (inactive) | 1.01 (inactive) | 1.02 (inactive) | 0.995 (inactive) | 0.921 (inactive)
COc1ccc(CN2CCN(C(c3ccc(F)cc3)c3ccc(F)cc3)CC2)c(OC)c1OC [Lomerizine dihydrochloride] (20 µM) | 1.02 | 1.08 | 1.04 | 0.769 | 0.983 (inactive) | 1.08 (inactive) | 0.781 (inactive) | 1.09 (inactive) | 1.01 (inactive) | 0.984 (inactive) | 1.01 (inactive) | 0.87 (inactive)
CCCCC1(COC(=O)CCC(=O)O)C(=O)N(c2ccccc2)N(c2ccccc2)C1=O [Suxibuzone] (20 µM) | 0.913 | 1.04 | 1.06 | 1.12 | 0.877 (inactive) | 1.07 (inactive) | 0.929 (inactive) | 0.993 (inactive) | 0.987 (inactive) | 0.957 (inactive) | 1 (inactive) | 0.906 (inactive)
CN1C(C(=O)Nc2ccccn2)=C(O)c2sccc2S1(=O)=O [Tenoxicam] (20 µM) | 1.03 | 1.04 | 0.975 | 1.18 | 1.07 (inactive) | 1.01 (inactive) | 1.01 (inactive) | 1.05 (inactive) | 1.01 (inactive) | 1.01 (inactive) | 0.977 (inactive) | 0.959 (inactive)
C/C(=C(\CCOP(=O)(O)O)SC(=O)c1ccccc1)N(C=O)Cc1cnc(C)nc1N [Benfotiamine] (20 µM) | 0.989 | 0.98 | 1.03 | 1.05 | 0.984 (inactive) | 1.01 (inactive) | 0.96 (inactive) | 0.942 (inactive) | 1 (inactive) | 1.04 (inactive) | 1 (inactive) | 0.959 (inactive)
CCN(CC)CCOC(=O)C1(C2CCCCC2)CCCCC1 [Dicyclomine hydrochloride] (20 µM) | 0.883 | 0.966 | 0.998 | 0.659 | 1.01 (inactive) | 0.991 (inactive) | 0.845 (inactive) | 0.988 (inactive) | 1.01 (inactive) | 1 (inactive) | 1 (inactive) | 0.815 (inactive)
CCCc1ncc(C[n+]2ccccc2C)c(N)n1 [Amprolium hydrochloride] (20 µM) | 1.01 | 0.954 | 0.982 | 0.95 | 1.01 (inactive) | 1 (inactive) | 1.11 (inactive) | 0.995 (inactive) | 0.941 (inactive) | 0.936 (inactive) | 1.03 (inactive) | 1.15 (inactive)
CC(C(=O)O)c1ccc2c(c1)Cc1cccnc1O2 (stereo unspecified) [Pranoprofen] (20 µM) | 1.01 | 1.06 | 1.03 | 0.92 | 0.978 (inactive) | 0.985 (inactive) | 0.95 (inactive) | 0.95 (inactive) | 1.01 (inactive) | 0.993 (inactive) | 1.01 (inactive) | 0.94 (inactive)
OC(CCN1CCCC1)(c1ccccc1)C1CCCCC1 (stereo unspecified) [Procyclidine hydrochloride] (20 µM) | 0.903 | 1.05 | 1.02 | 0.966 | 0.947 (inactive) | 0.959 (inactive) | 0.894 (inactive) | 1.13 (inactive) | 1.08 (inactive) | 0.831 (inactive) | 1.04 (inactive) | 0.912 (inactive)
O=C(Oc1ccccc1)c1ccccc1O [Phenyl salicylate] (20 µM) | 1.08 | 0.961 | 0.971 | 1.04 | 1.09 (inactive) | 1.12 (inactive) | 1.08 (inactive) | 1.03 (inactive) | 0.942 (inactive) | 0.916 (inactive) | 1 (inactive) | 1.13 (inactive)
CC(C)NCC(O)COc1cccc2[nH]c3ccccc3c12 (stereo unspecified) [Carazolol] (20 µM) | 0.738 | 1 | 0.956 | 1.12 | 1.06 (inactive) | 0.732 (inactive) | 1.07 (inactive) | 0.922 (inactive) | 0.966 (inactive) | 0.889 (inactive) | 0.992 (inactive) | 1.14 (inactive)
